Among all 2,400 compounds or so, about 820 (34%) were called active. These entries were drawn from the full list. Values without a mark were called inactive.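 The calls were made as follows: active = inhibition of at least 50% at 20 µM in any single replicate; inactive = the rest.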

This experiment relates to glucose-6-phosphate dehydrogenase-6-phosphogluconolactonase (PfGluPho), Plasmodium falciparum 3D7. Nature of the experiment: PfG6PD inhibitors, hit retest, confirmation, biochemical, fluorescence intensity, single concentration (AID 504753).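 Also: 0% = DMSO with substrate and 100% = DMSO lacking glucose-6-phosphate substrate.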 The conditions noted are these: recombinant PfGluPho, NADPH-diaphorase-resazurin fluorescence; at 20 µM; active compounds read high.
For the compound `O=C1C=CC(=O)N1c1ccc(N2CCCCC2)cc1`, the inhibition was 63.8% (active).
On to `CCc1c(C)sc(NC(=O)c2cccs2)c1C(N)=O`, for which the inhibition was 16.4%.
Regarding `CSc1n[nH]c(=S)n1N`, the inhibition is 19.9%.
The same measure for `COc1cc(C(=S)NCc2ccccc2)cc(Br)c1O`: 39.6%; for `Oc1ccc(N=Cc2c(O)ccc3ccccc23)cc1`: 2.98%; for `O=C(Nc1nc(-c2ccncc2)cs1)C1COc2ccccc2O1` (centres undefined): 52.1% (active).
`O=C(Nc1nnc(S(=O)(=O)N2CCOCC2)s1)c1cccc(Br)c1`: the inhibition is 60.9% (active).
The same measure for `Cc1ccc(OCC(=O)Nc2ccccc2Sc2ccc(Cl)cc2)c([N+](=O)[O-])n1`: 40.8%; for `COC(=O)c1sc(=S)n(-c2ccccc2)c1N`: 17%; for `Cc1c(-c2ccccc2)n[nH]c1C(=O)N=Nc1c(O)[nH]c2ccccc12`: 38.1%.
`Cc1ccc(NC(=O)Cn2sc3ccccc3c2=O)cc1`: the inhibition was 107% (active).
Turning to `O=C(CN1CCN(c2ccc(O)cc2)CC1)Nc1cc(S(=O)(=O)N2CCOCC2)ccc1Cl`, the inhibition is 50% (active).
The same measure for `CCC(=C/c1sc2ccc3ccccc3c2[n+]1C)/C=C1\Sc2ccc3ccccc3c2N1C`: -4.66%.
Under `CCc1c(C)[nH]c(=S)c(C#N)c1C` stands 46%.
The same measure for `Cc1cccc(C(=O)Nc2nnc(S(=O)(=O)N3CCCCCC3)s2)c1`: 52.1% (active).
Regarding `Cc1cccn2c(CN(C)C3CCCc4ccccc43)c(C(=O)N3CCOCC3)nc12` (centres undefined), the inhibition was 34.2%.
The same measure for `COc1cc(OC)c(C(=O)Nc2ccc(N(C)C)cc2)cc1OC`: 15.6%; for `O=C(COc1ccccc1)Nc1nonc1NC(=O)COc1ccccc1`: 19.8%.
Turning to `O=[N+]([O-])c1c(NCCO)cc(Sc2nc3ccccc3s2)c2nonc12`, the inhibition is 68.6% (active).
`N#Cc1ccccc1-n1c(N)c(C(=O)N2CCCC2)sc1=S`: the inhibition is 31%.
The same measure for `Cc1cc(Nc2ccc(Br)cc2)nc2ccccc12`: -14%; for `COc1ccc(Cl)cc1-n1c(=S)sc2c(=O)n(-c3ccc(F)cc3)c(SCC(=O)O)nc21`: 34.5%; for `COC(=O)CCCC1=CC2=CC(=O)C(C)(OC(=O)c3cccs3)C(=O)C2=CN1CC(C)C` (centres undefined): 2.11%.
`Cn1sc(=O)c2cc(S(=O)(=O)NC3CC3)ccc21`: the inhibition is 40%.
For the compound `Cc1cc(Nc2ccc(Cl)cc2)nc(N2CCOCC2)n1`, the inhibition is 11.2%.
The same measure for `COc1cccc(C(=O)Nc2nnc(S(=O)(=O)N3CCOCC3)s2)c1`: 81% (active); for `COc1ccc(-n2c(C)cc(C(=O)CSc3nnc(-c4cccs4)o3)c2C)cc1`: 14.3%.
Under `CN1c2ccc(C=O)c3c(C=O)ccc(c23)N(C)C1(C)C` stands 20.6%; under `CN1CCN(c2ccc(NC(=O)c3ccc4c(c3)OCCO4)cc2Cl)CC1`, 17.7%.
On to `Nc1ccc2nc3c(=O)[nH]c(=S)[nH]c3nc2c1`, for which the inhibition is 23.1%.
For `Cc1ccc(/C=C/C(=O)Nc2ccc([N+](=O)[O-])c(NC(=O)/C=C/c3ccc(C)o3)c2)o1`, the inhibition is 65.5% (active).
With `OCCN1CCN(C(=S)c2ccc(-c3ccccc3)cc2)CC1`, the inhibition was 50.8% (active).
For the compound `CCOC(=O)c1sc(NC(=O)CSc2nc(C)cc(C(F)(F)F)n2)c(C#N)c1C`, the inhibition was 29.8%.
Regarding `Cc1ccc(-c2nc3ccc(Cl)cn3c2Cc2ccccc2)cc1`, the inhibition was 16%.
Under `COCCN1C=C2C(=O)C(C)(OC(=O)C3CCCC3)C(=O)C=C2C=C1c1ccsc1` (centres undefined) stands 29.9%; under `CCOc1ccc(-n2c(N)c(C(=O)NCC3CCCO3)sc2=S)cc1` (centres undefined), 24.8%; under `C=C1c2cccc(OC)c2O[C@H](C(=O)OCC)[C@@H]1CCCCCC`, -4.41%.
The same measure for `Cc1cc(N)n2nc(-c3ccc(C(C)(C)C)cc3)cc2n1`: 29.4%; for `COc1cccc(C(=O)Nc2nnc(S(=O)(=O)N3CCCCC3)s2)c1`: 76.5% (active); for `Cc1cccc(-n2c(N)c(C(=O)N3CCN(C)CC3)sc2=S)c1`: 45.5%.
The same measure for `O=[N+]([O-])c1ccc(N2CCN(c3ccc(O)cc3)CC2)c(Cl)c1`: 8.94%; for `Cc1ccc(-c2cn3cc(C)ccc3n2)cc1`: 40.7%; for `C#CCOCCOCCOCCNc1nc(N2CCN(C(=O)CCCCCCCCCCNC(=O)Cn3cc(CCCCCN)nn3)CC2)nc(N2CCN(C(=O)CCCCCCCCCCNC(=O)[C@H](CO)n3cc(CCCSC)nn3)CC2)n1`: -12.8%.
In the case of `COc1cccc(C(=O)Nc2nnc(S(=O)(=O)N(C)c3ccccc3)s2)c1`, the inhibition is 73.6% (active).
Under `COc1ccc(CCn2c(NN=C3CCCC3)nc3c2c(=O)[nH]c(=O)n3C)cc1` stands 61.9% (active).
Regarding `S=C(NN=Cc1ccccn1)Nc1ccccn1`, the inhibition is 39.7%.
For the compound `O=c1[nH]c2ccccc2n2c(-c3ccccc3)nnc12`, the inhibition was 102% (active).
`Oc1c(C=Nc2cccc3nsnc23)ccc2ccccc12`: the inhibition is 27.2%.
The same measure for `O=C(Nc1ccc(F)cc1)c1cc2c(s1)CCCC2`: 15.8%; for `O=C(/C=C/c1ccco1)Nc1ccc(Oc2ccccc2)cc1`: -1.92%; for `CCN1CCCC1CNC(=O)c1ccc2c(c1)NC(=O)/C(=C\c1ccccc1F)S2` (centres undefined): 110% (active).
Under `Cc1ccc2nc(-c3ccc(Br)cc3)cn2c1` stands 40.1%; under `Cn1c(CCC(=O)OCC(=O)NCc2ccccc2Cl)nc(=O)c2ccccc21`, 37.4%.
With `O=[N+]([O-])c1ccc(C=Nc2ccc(Cl)cc2Cl)s1`, the inhibition was 4.17%.
Under `Cc1ccnc(-n2sc3ccccc3c2=O)n1` stands 54.5% (active).
The same measure for `O=C(Nc1nnc(S(=O)(=O)N2CCCCCC2)s1)c1cccc(Br)c1`: 55.3% (active); for `O=C1OC(Oc2ccc(Br)cc2)(c2ccccc2)c2ccccc21` (centres undefined): -21.5%; for `S=c1[nH]nc(-c2cc(-c3ccccc3)n[nH]2)n1/N=C/c1c2ccccc2cc2ccccc12`: -2.97%.
For `COc1cccc(NC(=O)NCc2ccc(F)cc2)c1`, the inhibition is -14.2%.
Under `O=c1c2c(nc3cc(-c4cccc(Cl)c4)[nH]n13)CCCC2` stands 41.6%; under `COCCNC(=O)Nc1ccc2nc(-c3ccco3)c(-c3ccco3)nc2c1`, 34.8%.
Under `NC(=O)c1c(Nc2nc3c(F)cccc3s2)sc2c1CCCC2` stands 2.29%.
Under `O=C(Nc1ccc(OC(F)(F)F)cc1)c1ccc2c(c1)no[n+]2[O-]` stands 10.5%; under `Cc1ccc2nc(-c3cccc(Br)c3)cc(C(=O)Nn3cnnc3)c2c1`, 27.5%.
With `Cc1ccc(C(=O)/C=C/c2c(C)nn(-c3ccccc3)c2Cl)cc1`, the inhibition is -5.72%.
Consider `COc1c(O)ccc2c1CN1CCc3cc4c(cc3C1C2)OCO4` (centres undefined), for which the inhibition is 71.4% (active).
As to `c1ccc(-c2cn3c(n2)CCc2ccc4cccnc4c2-3)cc1`, the inhibition was 56.4% (active).
As to `COc1ccc2c(c1)c(=Cc1ccc(N(C)C)cc1)c1cc(-c3ccccc3)[n+](C)n12`, the inhibition was 74% (active).
In the case of `O=C(Nc1ccc(S(=O)(=O)N2CCOCC2)cc1)c1ccc2ncsc2c1`, the inhibition is 12.6%.
On to `CCOc1ccccc1/C=N/NC(=O)CNC(=O)COc1ccccc1`, for which the inhibition is 104% (active).
The same measure for `CCc1cc(C(N)=O)c(NC(=O)c2ccc(OC)cc2)s1`: 16%.
The same measure for `COc1ccc(CC(=O)NCC(=O)N/N=C/c2cc(Br)ccc2OC)cc1`: 70.9% (active); for `Oc1c(CN2CCOCC2)ccc(CN2CCOCC2)c1O`: 31.4%; for `Cn1c(-c2ccco2)nc2cc3ccccc3cc21`: 22.1%.
The same measure for `COc1ccc(C(=O)Nc2ccccc2C(=O)N/N=C/c2ccc(O)c(OC)c2)cc1`: 26.4%; for `CC1=CC(C)(C)Nc2ccc(OC(=O)CN3C(=O)C4CCCCC4C3=O)cc21` (centres undefined): 12.7%; for `COc1ccc(OCc2nnc3n2N=C(c2ccccc2)C(CC(=O)O)S3)cc1` (centres undefined): 66.8% (active).
As to `C=CCc1ccccc1OCC(=O)N/N=C/c1ccccc1OCC`, the inhibition was 55.4% (active).
In the case of `COc1ccc(C(=O)Nc2cc(C)c(NC(=O)c3ccccc3OC)cn2)cc1`, the inhibition is 15.4%.
As to `COc1ccc(Cl)cc1NC(=O)CN(C)C(=O)CCCc1c[nH]c2ccccc12`, the inhibition was 27.2%.
Under `COCCNC(=S)Nc1cc(S(=O)(=O)N2CCOCC2)ccc1N1CCCCC1` stands 44.5%; under `CCOc1cccc(/C=N/N2C(=O)CSC2=S)c1O`, 10.3%.
The same measure for `CCSc1nnc(NC(=O)c2ccc(C)cc2)s1`: 75.1% (active); for `O=C(CCn1nnc2ccccc21)OCC(=O)c1ccc([N+](=O)[O-])cc1`: 12.8%; for `O=C(N/N=C\c1cccc(Br)c1)c1ccccc1-n1cccc1`: 32%.
Regarding `CC(C)(C)c1nnc(NC(=O)C2c3ccccc3Oc3ccccc32)s1`, the inhibition is 27.4%.
Under `CC(C)(C)NC(=O)COc1ccc(CNc2ccc3[nH]c(=O)[nH]c3c2)cc1` stands 66.8% (active); under `S=c1[nH]nc(-c2cc(-c3ccsc3)n[nH]2)n1-c1ccccc1`, 12.6%.
Regarding `COc1ccc(-c2nn(-c3ccccc3)cc2/C=N/Nc2ccccn2)cc1OC`, the inhibition was 20.9%.
Under `O=C(CN1CCN(c2ccc(O)cc2)CC1)Nc1ccc(-c2ccccc2)cc1` stands 22.2%; under `CCOc1ccccc1Nc1ccc2nonc2c1[N+](=O)[O-]`, 45.4%; under `O=C(NC1=CC(=O)c2ccccc2C1=O)c1ccccc1`, 51.5% (active).
Turning to `O=C1/C(=C\c2ccc([N+](=O)[O-])cc2)CS(=O)(=O)C/C1=C/c1ccc([N+](=O)[O-])cc1`, the inhibition was 56.5% (active).
The same measure for `Nc1ccc(-c2nnc(-c3ccc(-c4ccccc4)cc3)o2)cc1`: 15.4%; for `COC(=O)CCc1sc(Nc2ccc(Br)cc2)nc1-c1ccc(OC)cc1`: -3.8%.
In the case of `Cc1nc(N2CCOCC2)sc1C(=O)NN`, the inhibition is 27.4%.
The same measure for `O=c1oc2ccccc2cc1-c1cn(-c2ccccc2)c(=S)[nH]1`: 18.8%; for `COc1ccc(Nc2cc(Sc3ccc(OC)cc3)ncn2)cc1`: 26.3%; for `Clc1ccc2c(c1)C1=C(C(c3ccncc3)O2)C(c2ccc(Br)cc2)n2ncnc2N1` (centres undefined): 42.4%.
Under `Cn1c(-c2sccc2OCc2cccc(C(F)(F)F)c2)n[nH]c1=S` stands 52.9% (active); under `CCOC(=O)C1=C(c2ccc(OC)cc2)C(=O)c2ccccc2C1=O`, 82.8% (active).
`O=C(CSc1cccc2cccnc12)N/N=C/c1cccnc1`: the inhibition is 15.1%.
In the case of `O=C(CSc1nnc(SCc2ccc(Cl)cc2)s1)N/N=C/c1ccccc1Cl`, the inhibition is 30.5%.
Under `COc1ccc(OCc2n[nH]c(=S)n2N)cc1` stands 46.2%; under `Cc1nc([N+](=O)[O-])nn1C12CC3CC(CC(Br)(C3)C1)C2`, 26.5%.
The same measure for `CCN(CC)c1ccc2oc(=O)c(C)nc2c1`: 97.5% (active).
The same measure for `COc1cc(C2CC(=O)N3CN(Cc4ccccc4)CSC3=C2C#N)ccc1OCc1ccccc1` (centres undefined): 15.1%; for `O=C(Nc1sc2c(c1C(=O)O)CCC2)c1ccccc1F`: 33.8%; for `Nc1ccc2[nH]c(=S)sc2c1`: 35.6%.

For orientation: inhibition means the relative decrease from the control value, in per cent.

Values taken from PubChem BioAssay AID504753 (Sanford-Burnham Center for Chemical Genomics, 2011).
